PubChem BioAssay (NCATS)
Values joined by “and” are separate entries in the source; they are usually repeats but may differ in a detail not shown here. Equal values may be shown once. Records with an inconclusive call do not appear. Values without a mark were called inactive. Active and inactive are the calls of the source. Calls come from the whole dose curve; as a rule, active = well fitted cell-killing curve with a large enough effect; inconclusive = small, poorly fitted or top-dose-only effect; inactive = flat fitted curve, though single readings scatter.
% is set by controls: 0 for no effect and ±100 for the full control effect; potency is the fitted concentration of half-maximal effect.

Assay: qHTS of pediatric cancer cell lines to identify multiple opportunities for drug repurposing: Primary screen for TC32 cells (AID 1347089); note: nearly all actives have a fitted effect of over 60% in size
Conditions: TC32 Ewing sarcoma viability, CellTiter-Glo luminescence, 48 h; series mostly up to 45.8 µM; activity change, negative = cytotoxic: at the top concentration
Excerpt: Drug repurposing or repositioning has been offered as a strategy for drug development in oncology programs. This approach has special potential for childhood cancers and other rare or orphan diseases, where the expected return on new drug development has been a disincentive to pharmaceuticals.
In this project we exploit the poly-pharmacology of drugs to discover new indications via phenotypic screening of a panel of 19 well-characterized cell lines derived from solid tumors seen in children and adolescents. The goal is to identify approved drugs with previously unrecognized anticancer properties that has the potential to reveal new mechanisms and biological processes involved in carcinogenesis or drug resistance. We employed a titration-based paradigm (quantitative high-throughput screening or qHTS), where all compounds were tested at multiple concentrations for their effect on cell viability. Concentration-response curves (CRCs) were derived directly from the primary screen, and both potency and efficacy values were used to identify compounds with robust bioactivity profiles. We screened the NIH Chemical Genomics Center (NCGC) Pharmaceutical Collection (NPC) and Mechanism Interrogation Plate (MIPE) small molecule collections of approved and investigational compounds against these cell lines; and measured metabolically active cells after 48 hours of compound treatment as a proxy for cell viability.
Assay Submitter: Nathalia J. Martinez, National Center for Advancing Translational Sciences, National Institutes of Health, Rockville, MD, USA; email: natalia.martinez@nih.gov
[1] Shen, M et al. Quantitative high-throughput phenotypic screening of pediatric cancer cell lines identifies multiple opportunities for drug repurposing. Oncotarget 2017 Dec 19;9(4):4758-4772. PMID 29435139.
The cells were obtained from University of North Carolina (UNC), Pediatric Preclinical Testing Program (PPT), and Coriell Institute (CI).
qHTS cell viability assay:
Cells were assayed in growth media at a density of 500-1,000 cells/well. Five microliters of cells were dispensed into 1,536-well, white, solid-bottom, TC-treated plates (Greiner Bio One) using a multidrop dispenser and incubated at 37 degrees C, 5% CO2, under a humidified atmosphere for 5 hours. Twenty-three nanoliters of compounds and controls (neutral control DMSO or positive control bortezomib at final concentration of 2.3 uM) were subsequently transferred by Kalypsys pintool. For primary screens, the MIPE collection was tested at 11-point dilutions (final concentrations range from 0.78 nM to 46 µM) and the NPC collection at 8-point dilutions (final concentrations range from 0.59 nM to 46 µM). Compounds tested in follow-up screens were assayed at 11-point dilutions. Cells were incubated for 48 hours, followed by addition of 3 uL of CellTiter-Glo (Promega). After a 15min incubation at room temperature, samples were analyzed for luminescence intensity using a ViewLux High-throughput CCD imager equipped with clear filters.
For Nc1nc(OCc2ccccc2)c2[nH]cnc2n1, the “activity change, negative = cytotoxic” value was 9.39%. In the case of C[C@]12CCC(=O)C=C1CC[C@@H]1[C@H]2[C@@H](O)C[C@@]2(C)[C@H]1CC[C@]2(O)C(=O)CO, the “activity change, negative = cytotoxic” value is reported as 13.3%. With COc1ccccc1N1CCN(CCN(C(=O)C2CCCCC2)c2ccccn2)CC1 the “activity change, negative = cytotoxic” value was 17.2%. For CC(C)(S)[C@@H](N)C(=O)O, the “activity change, negative = cytotoxic” value was 11.7%. In the case of O=c1c(O)c(-c2ccc(O)cc2O)oc2cc(O)cc(O)c12, the “activity change, negative = cytotoxic” value is reported as 3.76%. For CCOc1cc(CC(=O)N[C@@H](CC(C)C)c2ccccc2N2CCCCC2)ccc1C(=O)O, the “activity change, negative = cytotoxic” value was 7.71%. For NC(=NCc1ccccc1)NC(=O)c1nc(Cl)c(N)nc1N, the “activity change, negative = cytotoxic” value was 18.2%. With CCCc1cc(=O)[nH]c(=S)[nH]1 the Potency was “inactive”. With CCCCN(CCCC)CCC(O)c1cc2c(Cl)cc(Cl)cc2c2cc(C(F)(F)F)ccc12 (stereo not given) the Potency was “inactive”. For Clc1ccc2c(N3CCN(CCCN4CCN(c5ccnc6cc(Cl)ccc56)CC4)CC3)ccnc2c1, the “activity change, negative = cytotoxic” value was 11.3% [at 16 µM]. For Cc1cccc(CN2CCN(C(c3ccccc3)c3ccc(Cl)cc3)CC2)c1 (stereo not given), the Potency was “inactive”. With CN1CCC(=C2c3ccccc3CCc3sccc32)CC1 the Potency was “inactive”. For Clc1ccc(C(Cn2ccnc2)OCc2ccc(Sc3ccccc3)cc2)c(Cl)c1 (stereo not given), the Potency was “inactive”. For CCCS(=O)c1ccc2nc(NC(=O)OC)[nH]c2c1 (stereo not given), the “activity change, negative = cytotoxic” value was -7.38%. In the case of CC1(C)NC(=O)N(c2ccc([N+](=O)[O-])c(C(F)(F)F)c2)C1=O, the Potency is reported as “inactive”. In the case of C=CCc1cc(OC)c(O)c(C(=O)NCCO)c1, the Potency is reported as “inactive”. With Oc1ccc2ccccc2c1SSc1c(O)ccc2ccccc12 the “activity change, negative = cytotoxic” value was 2.54%. For Cc1cc(=O)oc2cc(O)ccc12, the Potency was “inactive”. In the case of Clc1ccc(C(Cn2ccnc2)OCc2c(Cl)cccc2Cl)c(Cl)c1 (stereo not given), the “activity change, negative = cytotoxic” value is reported as -0.397%. In the case of CC(C)Oc1ccc2c(=O)c(-c3ccccc3)coc2c1, the Potency is reported as “inactive”. In the case of N=C(N=C(N)N)N1CCOCC1, the Potency is reported as “inactive”. With CC(C)[N+]1(C)[C@@H]2CC[C@H]1CC(OC(=O)C(CO)c1ccccc1)C2 (stereo not given in full) the “activity change, negative = cytotoxic” value was 3.44%. In the case of CCN(CC)C(=S)SSC(=S)N(CC)CC, the Potency is reported as 989 nM (active) and 4.19 µM (active). With C[Se]CCC(N)C(=O)O (stereo not given) the “activity change, negative = cytotoxic” value was 1.83% [at 92.2 µM]. For CC(C)c1ccc2c(c1)c(SC(C)(C)C)c(CC(C)(C)C(=O)O)n2Cc1ccc(Cl)cc1, the “activity change, negative = cytotoxic” value was 0.153%. For Cc1cc2cc3c(C)cc(=O)oc3c(C)c2o1, the Potency was “inactive”. In the case of COC1=C(OC)C(=O)C(CCCCCCCCCCO)=C(C)C1=O, the “activity change, negative = cytotoxic” value is reported as 4.16%. In the case of CCCCc1ccc2nc(NC(=O)OC)[nH]c2c1, the Potency is reported as 117 nM (active) and 47 nM (active). With COc1ccc(C2(C#N)CCC(C(=O)O)CC2)cc1OC1CCCC1 (stereo not given) the “activity change, negative = cytotoxic” value was 12.4%. For Clc1ccc(C(Cn2ccnc2)OCc2ccsc2Cl)c(Cl)c1 (stereo not given), the “activity change, negative = cytotoxic” value was -10.3%. In the case of Cc1ccc(S(=O)(=O)NC(=O)NN2CC3CCCC3C2)cc1 (stereo not given), the Potency is reported as “inactive”. For Cc1cc(C2CCCCC2)n(O)c(=O)c1, the Potency was 7.45 µM (active). In the case of CC1(C)CCC(C)(C)c2cc(NC(=O)c3ccc(C(=O)O)cc3)ccc21, the Potency is reported as “inactive”. For CCC(C)(Oc1ccc(C2(c3ccc(OC(C)(CC)C(=O)O)cc3)CCCCC2)cc1)C(=O)O (stereo not given), the “activity change, negative = cytotoxic” value was 14.4%. In the case of CN(C)CCCC1(c2ccc(F)cc2)OCc2cc(C#N)ccc21 (stereo not given), the “activity change, negative = cytotoxic” value is reported as -1.64%. For COC(=O)C1=C(C)NC(C)=C(C(=O)OC(C)C)C1c1cccc2nonc12 (stereo not given), the Potency was “inactive”. With COC(=O)C1=C(C)NC(C)=C(C(=O)OCCCN2CCC(c3ccccc3)(c3ccccc3)CC2)C1c1cccc([N+](=O)[O-])c1 (stereo not given) the “activity change, negative = cytotoxic” value was 10.4%. In the case of COc1c2occc2cc2ccc(=O)oc12, the Potency is reported as “inactive”. For Cc1c(OCC(F)(F)F)ccnc1CS(=O)c1nc2ccccc2[nH]1 (stereo not given), the Potency was “inactive”. For Cc1cc(=O)c2c(O)c3c(O)cc(=O)c4c3c3c(cc(O)c1c23)C(C)(C)C=4O, the Potency was “inactive”.
